Many of the other results were omitted from the sample, so hits are more common in it than they were.
Sa helicase inh: inhibitors of S. aureus replicative helicase, primary screen, biochemical, fluorescence unwinding readout; purified S. aureus helicase, fluorescence unwinding assay; AID 485395, 2010; 0.05% of 120,000 active; inhibition, % (concentration not given with the values); in the data active = inhibition above about 25%, passing the limit was not always enough
Sa growth 42C: S. aureus growth inhibition at 42 and 30 °C, primary screen, LtaS inhibitor project, RN4220, two temperatures | relative growth, % (no concentration beside the values) | 0.53% of 170,000 active | OD600, 20 h, 42 °C; hits give low values;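 active = relative growth at most 50% at the other temperature and 20+ points below 30 °C, or under 10% at both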
Each line names hits and unclear results; the compound was inactive in the other large screens.

CC1CCc2c(N3CCC(O)CC3)c(F)cc3c(=O)c(C(=O)O)cn1c23 (stereo not drawn)	Sa growth 42C -1.0 (no result: Sa helicase inh)
FC(F)(F)c1cccc(Nc2nc3nonc3nc2Nc2ccc(Cl)cc2)c1	none (no result: Sa helicase inh)
CCS(=O)(=O)c1ncc(Cl)c(C(=O)NCc2ccccc2)n1	none (no result: Sa helicase inh)
Cc1oc2ccc(O)c(CN3CCCC3)c2c1C(=O)Nc1ccccc1	none (no result: Sa helicase inh)
CS/C(=N\S(=O)(=O)c1cccs1)NC(=O)c1ccccc1	none
CS(=O)(=O)N(CC(=O)Nc1cccc(Cl)c1)c1ccccc1Cl	none
Cc1onc(-c2ccccc2Cl)c1C(=O)N[C@@H]1C(=O)N2[C@@H]1SC(C)(C)[C@@H]2C(=O)O	Sa growth 42C 0.0 (no result: Sa helicase inh)
CCN1/C(=C/C2=CC(=O)CC(C)(C)C2)Sc2ccccc21	Sa growth 42C 1.0
Cc1nc2ncnn2c(C)c1CCC(=O)N1CCN(c2ccccc2)CC1	none (no result: Sa helicase inh)
CCn1cc(C(=O)O)c(=O)c2cc(F)c(N3CCN(C(=S)NC)CC3)cc21	none
CN(C1CCCCC1)S(=O)(=O)c1ccc(C(=O)Nc2ccccc2)cc1	none (no result: Sa growth 42C)
Cc1nnsc1C(=O)Oc1ccc(C(C)C)cc1	none (no result: Sa helicase inh)
Cc1cc(C)cc(Nc2nc3cc(Cl)c(Cl)cc3nc2-n2nc(C)cc2C)c1	none (no result: Sa helicase inh)
C=CCN(CC=C)S(=O)(=O)c1ccc(C(=O)Nc2nnc(-c3ccc(OC)cc3OC)o2)cc1	none
CN(C)[C@@H]1C(=O)C(C(=O)NCN2CCCC2)=C(O)[C@@]2(O)C(=O)C3=C(O)c4c(O)cccc4[C@@](C)(O)C3CC12 (stereo partly drawn)	none (no result: Sa helicase inh)
CC(C)N(CC(=O)c1cccs1)Cc1ccccc1	Sa growth 42C -1.0
C(=N\n1cnnc1)/c1ccc(N(c2ccccc2)c2ccccc2)cc1	Sa growth 42C 1.4
CN(c1ccccc1)S(=O)(=O)c1ccc(C(=O)O)cc1	none
CS(=O)(=O)c1nc(Oc2cccc(C(F)(F)F)c2)cc(Oc2cccc(C(F)(F)F)c2)n1	Sa growth 42C 31.6
COc1ccc(-c2nnc(NC(=O)c3ccc(S(=O)(=O)N4CCCc5ccccc54)cc3)o2)cc1	none
C/C(=N\NC(N)N)C1CCCCCCCCCCC1	Sa growth 42C -0.4
Cc1ccc(-c2n[nH]c3c2C(c2ccc(C(C)C)cc2)NC3=O)cc1 (stereo not drawn)	none
Cc1ccc(-c2nc(I)ccc2O)cc1	Sa growth 42C 9.1
O=C1CC(c2nc(-c3ccccc3)no2)CN1c1ccccc1 (stereo not drawn)	none
O=C(Nc1nnc(C2=COCCO2)o1)c1cccc2ccccc12	none
Cc1ccc2oc3c(c(=O)c2c1)C1(C(=O)N(C)c2ccccc21)N(CCCO)C3=O (stereo not drawn)	none (no result: Sa helicase inh)
COc1ccc(-c2nnc(NC(=O)C3CC3)o2)cc1	none
CN(C1CCCCC1)S(=O)(=O)c1ccc(C(=O)Nc2nnc(-c3cccnc3)o2)cc1	Sa growth 42C 2.3
COc1ccc(CNC(=O)Cn2cnc3ccccc32)cc1OC	Sa helicase inh 41
O=C1C(Sc2ncn[nH]2)=C/C(=N/S(=O)(=O)c2ccc(F)cc2)c2ccccc21	Sa growth 42C 1.1
Cc1ccc(NC(=O)c2cc(-c3cccs3)nc3ccccc23)c(C)c1	none (no result: Sa helicase inh)
Cc1cc2oc(=O)cc(Cn3ccsc3=N)c2cc1C(C)C	Sa growth 42C 49.6
CC(N=c1ccccn1C(=O)Nc1ccc(Cl)c(Cl)c1)c1ccco1 (stereo not drawn)	Sa growth 42C -0.8
CCOC(=O)Cc1csc(SCC(=O)c2cc(C)n(-c3ccc(C)cc3)c2C)n1	none
COC(=O)c1c(COc2ccccc2)n[nH]c1C	none (no result: Sa helicase inh)
CCc1nn(Cc2cccc(C)c2)c(=O)c2cc3cc(C)ccc3n12	none
CCSc1ccc(SC#N)s1	Sa growth 42C -0.4
[N-]=[N+]=c1c(=O)ccc2c(=O)c3ccccc3c(=O)c1=2	Sa growth 42C 6.1
Cc1nc2c(C(=O)NCCc3ccccc3)c[nH]n2c(=O)c1Cl	none
Cc1cccc(C(=O)Nc2ccc(OCc3cc(=O)n4c5c(sc4n3)CCCC5)cc2)c1	none (no result: Sa helicase inh)
CC1=NN(c2nc3ccccc3s2)C(=O)C1CCC(C)C (stereo not drawn)	Sa growth 42C 1.9
CN(C)c1ccc(/C=N/n2cnnc2)cc1	none
COc1cc(/C=N/N=C(N)N)ccc1OC(=O)c1ccc(C)cc1	Sa growth 42C -0.7
COC(=O)c1c(C)[nH]c(C(=O)CN(C)CC(=O)Nc2c(C)cc(C)cc2C)c1C	Sa helicase inh 30
N#CCCn1nc(-c2ccc(F)cc2)ccc1=O	none (no result: Sa helicase inh)
NC(=O)c1nnc2ccccc2c1N	none (no result: Sa helicase inh)
N#Cc1ccc2c(c1)nc1c3ccc4c5c(ccc(c(=O)n21)c53)C(=O)NC4=O	Sa growth 42C 0.9
COc1ccc(C(=O)N2CCc3cc(OC)c(OC)cc3C2C)cc1 (stereo not drawn)	none (no result: Sa helicase inh)
O=C(NC1CCCC1)C1CCCN(S(=O)(=O)N2CCCC2)C1 (stereo not drawn)	none
O=C(COC(=O)c1ccccc1)c1cccc(C(F)(F)F)c1	none
CN(CC1CCCO1)S(=O)(=O)c1ccc(C(=O)Nc2ccc3c(c2)C(=O)NC3=O)cc1 (stereo not drawn)	none
Cc1nc2c(C(=O)NCCc3ccc(Cl)cc3)c[nH]n2c(=O)c1Cc1ccccc1F	Sa growth 42C 1.1 (no result: Sa helicase inh)
COc1ccc(C(=O)Nc2ccccc2-c2nc3ccccc3s2)c(OC)c1	none (no result: Sa helicase inh)
Cc1cc(Nc2ccc(F)cc2)nc(-n2nc(C)cc2C)n1	Sa growth 42C 2.5 (no result: Sa helicase inh)
COc1cc2nc(N(C)C)nc(N)c2cc1OC	Sa helicase inh 44
O=C(CSc1ccccc1Cl)N1CCCC1	none
O=C(Nc1cc(C(F)(F)F)ccc1Cl)c1noc2c1CCCCC2	none (no result: Sa helicase inh)
COc1ccc(-c2nc(CS(=O)CC(=O)N3CCCC3)c(C)o2)cc1 (stereo not drawn)	none
Cc1onc(-c2ccccc2Cl)c1C(=O)NC1=NCCS1	none
N#C/C(=C\c1ccco1)S(=O)(=O)c1ccc(Cl)cc1	none
C=CCN(CC=C)S(=O)(=O)c1ccc(C(=O)Nc2nnc(COC)o2)cc1	none
COC1(NS(=O)(=O)c2ccc(C)cc2)C(C)=CC(=O)C=C1C	Sa growth 42C 1.7
Nc1ccc(C(=O)OCc2nc3ccccc3[nH]2)cc1	none
CCN(CC)Cc1nc2sc(C)c(C)c2c(=S)[nH]1	Sa growth 42C -0.7
CCC(C)(C)NC(=O)C(NS(=O)(=O)c1cccs1)c1ccccc1 (stereo not drawn)	none (no result: Sa helicase inh)
O=C1C=CC(=O)N1CC1CCCO1 (stereo not drawn)	none
CC1=C/C(=C/N(C)c2ccccc2)C(=O)S1	none
O=c1[nH]c2nonc2nc1Nc1ccccc1F	none
CCSc1nc(C(F)(F)F)c(C(=O)c2ccccc2)cc1C#N	none
C[C@@H](O)[C@H]1C(=O)N2C(C(=O)O)=C(SCCN=CN)C[C@H]12	Sa growth 42C 29 (no result: Sa helicase inh)
C/C(=N\NC(N)=O)C1CCCCC1	none
Cc1nc2c(C(=O)NCc3ccccc3)cnn2c(C)c1Cc1ccc(F)cc1	none (no result: Sa helicase inh)
CN1c2ccccc2Sc2cc(N)ccc21	none
COc1c(N2CCNC(C)C2)c(F)cc2c(=O)c(C(=O)O)cn(C3CC3)c12 (stereo not drawn)	Sa growth 42C -0.9 (no result: Sa helicase inh)
CCOc1cc(/C=C2/SC(=N)N(c3nccs3)C2=O)ccc1OCCN1CCOCC1	Sa growth 42C 8.0
CCOc1ccccc1NCC(=O)Nc1cc(C)ccc1Cl	none
CSc1nnc(COc2cccc(C)c2)n1C	none
Cc1cc2c(CCl)cc(=O)oc2cc1C(C)C	none
CS(=O)c1sc(Br)c2c1C(=O)CC(C)(C)C2 (stereo not drawn)	none (no result: Sa helicase inh)
CCN1CCN(C(=O)NC(C(=O)N[C@@H]2C(=O)N3[C@@H]2SC(C)(C)[C@@H]3C(=O)O)c2ccccc2)C(=O)C1=O (stereo partly drawn)	Sa growth 42C -0.3 (no result: Sa helicase inh)

High-throughput results (PubChem BioAssay)
